This is an account of results in PubChem BioAssay (NCI).

Each structure is given as a SMILES string. This is part of a sample that, as a whole, favours compounds with a hit. Of some 79,000 tested, about 15% had one in any assay. A number with no mark means an inactive call. Activity calls are given as the source filed them. Cut-off read from the data, not from the text of the source: active = growth inhibition above about 70%; inactive = the rest.

A short description of test [1]: NCI Yeast Anticancer Drug Screen. Data for the rad50 strain (AID 155).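 Note: 0% = growth of vehicle-only cultures of the same strain.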 The following applies: S. cerevisiae rad50 strain growth inhibition; at 50.0 µM; stronger effect = higher value. In a few lines: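 A DNA repair-deficient yeast mutant serves as the test organism; compound-induced growth inhibition is calculated against vehicle-treated cells.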
Test [2] in a line: NCI Yeast Anticancer Drug Screen. Data for the mec2-1 strain (AID 157). The conditions noted are these: S. cerevisiae mec2-1 strain, at 50.0 µM, stronger effect = higher value. In a few lines:
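Vehicle-treated cultures served as reference for growth inhibition of compound-exposed mec2-1 yeast.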

The nature of test [3]: NCI Yeast Anticancer Drug Screen. Data for the sgs1 mgt1 strain (AID 161).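 Note: 0% = growth of cultures given vehicle only.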 The following applies: S. cerevisiae sgs1 mgt1 strain, at 50.0 µM, stronger effect = higher value. In a few lines: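 Inhibition of yeast growth, normalised to vehicle-treated controls, is reported for a strain bearing genetic alterations in DNA damage repair.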
Test [4] can be described thus: NCI Yeast Anticancer Drug Screen. Data for the cln2 rad14 strain (AID 165).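 Note: 0% = growth equal to vehicle treated cultures.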 The following applies: S. cerevisiae cln2 rad14 strain, at 50.0 µM, stronger effect = higher value. The method, boiled down:
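Each compound was tested on cln2 rad14 yeast. Inhibition of growth was calculated against vehicle-exposed controls.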

Test [5] is described as follows: NCI Yeast Anticancer Drug Screen. Data for the bub3 strain (AID 167). The following applies: S. cerevisiae bub3 mutant strain, at 50.0 µM, stronger effect = higher value. The method, boiled down: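 Inhibition values come from growth of compound-treated mutant yeast normalised to vehicle-treated controls.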
Test [6] in a line: NCI Yeast Anticancer Drug Screen. Data for the mlh1 rad18 strain (AID 175). The conditions noted are these: S. cerevisiae mlh1 rad18 strain growth inhibition; at 50.0 µM; stronger effect = higher value. In a few lines: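 Vehicle-treated cultures served as the reference for growth inhibition in a yeast strain carrying DNA damage repair alterations exposed to each compound.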

For `O=[N+]([O-])c1ccc2c(c1)C(=Nc1ccccc1)c1cc([N+](=O)[O-])cc([N+](=O)[O-])c1-2`, the growth inhibition in test [1] is 8.3%; in test [2], 5.65%; in test [3], 19.1%; in test [4], 21.1%; in test [5], 3.5%; in test [6] it was 13.4%.

`COc1cc(C=O)ccc1OC(=O)Nc1cccc(C(C)=O)c1`: the growth inhibition in test [1] was 4.7%; in test [2], 23.6%; in test [3], 15.9%; in test [4] it was 7.65%; in test [5] it was 18.9%; in test [6], -18.6%.

On to `O=C(c1ccc(-c2ccccc2)cc1)N(C(=O)c1cc(N2CCOCC2)ccn1)c1ccc([N+](=O)[O-])cc1`, for which the growth inhibition is 43% in test [1]; 17.8% in test [2]; 45.8% in test [3]; 22.9% in test [4]; -5.6% in test [5]; 8.6% in test [6].

For `CCCCCC(=O)OCCOCCOC`, the growth inhibition was 33.7% in test [1]; -2.9% in test [2]; 29.6% in test [3]; 0.25% in test [4]; 2.25% in test [5]; 29.3% in test [6].

For the compound `COC1C2CCC1C(N=O)C2Br` (configuration not stated), the growth inhibition is -23.2% in test [1]; 3.75% in test [2]; -3.1% in test [3]; -44.9% in test [4]; 0.65% in test [5]; -14.7% in test [6].

Turning to `Cc1ccc(S(=O)(=O)OC2C3C4CCC5C3SC3C5C4C23)cc1` (configuration not stated), the growth inhibition in test [1] was -5.3%; in test [2] it was -21.1%; in test [3], -3.65%; in test [4], 5.8%; in test [5], 6.6%; in test [6], 1.1%.

`N=C1N=Nc2nc(C(C(=O)c3cccc4ccccc34)c3nc4n(c3O)C(=N)N=N4)c(O)n21` (configuration not stated): the growth inhibition is 19.5% in test [1]; 1.35% in test [2]; 14.2% in test [3]; 22.1% in test [4]; 0.9% in test [5]; 26.2% in test [6].

Turning to `c1ccc(C2OC3C4COC(O4)C3O2)cc1` (configuration not stated), the growth inhibition in test [1] was -24.7%; in test [2] it was -19.9%; in test [3], -15.4%; in test [4] it was -19.1%; in test [5], -1.75%; in test [6], -9.7%.

Regarding `CC(C)OP(=O)(OC(C)C)C1C(P(=O)(OC(C)C)OC(C)C)C(F)(F)C1(F)F` (configuration not stated), the growth inhibition was 11.4% in test [1]; 10.9% in test [2]; -7.35% in test [3]; -2.65% in test [4]; -2% in test [5]; 14.3% in test [6].

For the compound `Cc1c(Cl)cccc1NC(=O)Nc1ccccc1F`, the growth inhibition in test [1] is 14.2%; in test [2] it was 7.65%; in test [3], 15.2%; in test [4], 19.2%; in test [5] it was 28.4%; in test [6], 17.4%.

As to `CC(=O)Oc1c(C(C)C)cccc1C(C)(C)C`, the growth inhibition in test [1] is -10.8%; in test [2] it was -9.95%; in test [3] it was -1.1%; in test [4], -14.1%; in test [5] it was -34.1%; in test [6] it was -13.5%.

As to `COc1ccn(C2OC(=O)C(C)(C)C2=O)c(=O)n1` (configuration not stated), the growth inhibition was -0.4% in test [1]; -15.4% in test [2]; 0.55% in test [3]; -1.2% in test [4]; -9.4% in test [5]; -12.6% in test [6].

Take `CC(C)/C=C\C(=O)CC(C)C`: the growth inhibition in test [1] is -3.65%; in test [2] it was 28.8%; in test [3], 9.35%; in test [4], 5.9%; in test [5], 17.4%; in test [6] it was 18.6%.

On to `O=C1/C(=C/c2ccc(Cl)cc2)Oc2ccccc21`, for which the growth inhibition in test [1] is -31.4%; in test [2] it was -7.05%; in test [3] it was -18.9%; in test [4], 1.4%; in test [5] it was -8.1%; in test [6], -19.6%.

For `CCCc1c(C(=O)OCC)[nH]c(-c2ccc(-c3[nH]c(C(=O)OCC)c(CCC)c3C(=O)OCC)s2)c1C(=O)OCC`, the growth inhibition in test [1] is -11.8%; in test [2] it was -11.3%; in test [3], -21.6%; in test [4], 3%; in test [5], -12.6%; in test [6], -16.1%.

On to `CN(C)CC(/C(Cc1ccccc1)=N\NC(=S)NN)c1ccccc1` (configuration not stated), for which the growth inhibition is 23.1% in test [1]; 9.55% in test [2]; 38.2% in test [3]; 21.4% in test [4]; -3.25% in test [5]; 13.7% in test [6].

In the case of `CCCOC(=O)c1ccccc1C(=O)OC1CCCCC1`, the growth inhibition in test [1] was 8%; in test [2], -2.05%; in test [3], 9.2%; in test [4], -18%; in test [5], -2.4%; in test [6], -8.65%.

`CCCCCCCC/C=C/CCCCCC1CCCC(C)N1` (configuration not stated): the growth inhibition was 26.9% in test [1]; -20.6% in test [2]; 2.3% in test [3]; 3.65% in test [4]; -11.2% in test [5]; -2.55% in test [6].

For `COc1ccc2c(c1)s/c(=N/N)n2CCCS(=O)(=O)O`, the growth inhibition in test [1] is 5.5%; in test [2] it was -1.75%; in test [3], 20.9%; in test [4], 23.1%; in test [5] it was 5.4%; in test [6] it was 12.2%.

With `C[C@H]1C(=O)OCN1C(=O)OCc1ccccc1`, the growth inhibition is 0.05% in test [1]; 16.4% in test [2]; 12.3% in test [3]; -6% in test [4]; 12.6% in test [5]; -0.5% in test [6].

As for `Brc1c(NC2=NCCN2)ccc2nccnc12`, the growth inhibition was 6.2% in test [1]; 5.1% in test [2]; -24% in test [3]; -6.45% in test [4]; -22.1% in test [5]; -56.9% in test [6].

As to `Cc1cc(OCCCCCCC[N+](C)(C)Cc2ccc([N+](=O)[O-])o2)c(C(C)C)cc1Cl`, the growth inhibition in test [1] is 99.6% (active); in test [2] it was 99.8% (active); in test [3] it was 99.8% (active); in test [4] it was 99.6% (active); in test [5], 99.5% (active); in test [6], 99.7% (active).

Consider `CCN(CC)C(=O)c1cncc(C(N)=O)c1`, for which the growth inhibition in test [1] was 4.85%; in test [2], -14.7%; in test [3] it was 28%; in test [4] it was 10.8%; in test [5], 12.7%; in test [6] it was 14.2%.

As for `CCOC(=O)Nc1ccc(F)c(C(F)(F)F)c1`, the growth inhibition in test [1] is -8.05%; in test [2], 4.45%; in test [3] it was 8.6%; in test [4], -52.3%; in test [5], 11.6%; in test [6], -4.25%.

`O=C(NN(C(=O)c1ccc([N+](=O)[O-])cc1)c1ccccc1)c1ccc([N+](=O)[O-])cc1`: the growth inhibition was 3.1% in test [1]; 14.2% in test [2]; 14.1% in test [3]; 21.4% in test [4]; 12.8% in test [5]; 13.2% in test [6].

Take `O=C1NC2OC(CO)C(O)C(O1)C2O` (configuration not stated): the growth inhibition in test [1] was -9.7%; in test [2] it was 19.4%; in test [3], -24.9%; in test [4] it was -5%; in test [5] it was -28.8%; in test [6] it was -25%.

Consider `CC(C)C1OC2OCCCC2C(C(C)C)O1` (configuration not stated), for which the growth inhibition was 17.2% in test [1]; -5.85% in test [2]; 8.15% in test [3]; -11.9% in test [4]; -22.1% in test [5]; 11% in test [6].

For the compound `COc1c(C)c2nc3ccccc3[nH]c2c2c(=O)ccnc12`, the growth inhibition in test [1] is -3.8%; in test [2] it was -29.6%; in test [3] it was -12.4%; in test [4] it was 14.8%; in test [5], -21.9%; in test [6] it was 46.1%.

In the case of `O=c1c2cnccc2cc2n1CCc1c-2[nH]c2ccccc12`, the growth inhibition in test [1] was 88.4% (active); in test [2] it was 89.3% (active); in test [3] it was 88.8% (active); in test [4] it was 90.2% (active); in test [5], 69.8%; in test [6], 86.4% (active).

On to `C[C@]12CC[C@@H]3c4ccc(O)cc4CC[C@H]3[C@@H]1CC[C@@H]2OC(=O)CCc1ccccc1`, for which the growth inhibition in test [1] was 35.1%; in test [2], 9.8%; in test [3] it was 26.3%; in test [4], 28.5%; in test [5], -2.4%; in test [6] it was 31.1%.

Turning to `CC(C)CC1N=C(OCc2ccccc2)OC1=O` (configuration not stated), the growth inhibition in test [1] was -16.6%; in test [2] it was -79.5%; in test [3] it was -20.4%; in test [4] it was -15.7%; in test [5], 5.25%; in test [6] it was -14.2%.

`COc1ccccc1C(O)C(C)(C)C` (configuration not stated): the growth inhibition in test [1] is 50.9%; in test [2], 2.45%; in test [3], 7.5%; in test [4] it was 8.9%; in test [5] it was 8.4%; in test [6], 28.9%.

With `Cc1ccc(S(=O)(=O)OC2C3OC(C)(C)OC3OC2C2CSC(=S=O)S2)cc1` (configuration not stated), the growth inhibition in test [1] is 31.6%; in test [2], -0.6%; in test [3], 21.8%; in test [4], 22.2%; in test [5], -3.15%; in test [6], 12.7%.

For the compound `N/N=C(/c1ccc(Cl)cc1)N1CCOCC1`, the growth inhibition in test [1] was 15.4%; in test [2], 1.1%; in test [3] it was 3.8%; in test [4], -8.6%; in test [5], -18%; in test [6], 5.35%.

For the compound `Cc1cc(S(=O)(=O)Nc2n[nH]c(Nc3ccccc3)n2)c(S)cc1Cl`, the growth inhibition was -3.5% in test [1]; 9% in test [2]; -13.8% in test [3]; 9.6% in test [4]; 12.9% in test [5]; 19.6% in test [6].

For the compound `CCOC(=O)c1cn(CC)c2c(ccc3cnccc32)c1=O`, the growth inhibition is -3.55% in test [1]; -18.4% in test [2]; -18.4% in test [3]; 29.6% in test [4]; -11% in test [5]; 10.2% in test [6].

As for `O/N=C/c1ccc(Cc2ccccc2)o1`, the growth inhibition in test [1] is 15.7%; in test [2], 19.6%; in test [3] it was 11.2%; in test [4], -18.8%; in test [5], -11.3%; in test [6], 25.9%.
